Source: PubChem
MRP-1 activ = H69AR viability gain despite doxorubicin, primary screen, MRP-1 activator project, H69AR cells, CellTiter-Glo; viability rescue; viability increase, % at 10 µM; 140,000 tested, 0.61% active; AID 799, 2007;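 active = viability gain under doxorubicin at or above a set limit, the compound median plus 3 SD, cut at about 4.7% in these data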;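 note: MRP-1 overexpressing cells given doxorubicin 25 µM after compound pretreatment; 18-22 h compound pretreatment then 72 h with doxorubicin before readout; 0% = doxorubicin-only wells and 100% = vehicle-treated cells without doxorubicin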
MRP resist rev = reversal of MRP1-mediated doxorubicin resistance, primary screen, H69AR cells, doxorubicin co-treatment | H69AR cells + 2 uM doxorubicin, CellTiter-Glo, 72 h | differential viability (reversal), % at 10 µM | 85,000 tested, 0.04% active;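 active = viability drop by adding the cancer drug above about 55%, with treated viability meeting a 40% cutoff, limit read from the data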;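 note: viability without doxorubicin minus viability with 2 µM doxorubicin for each compound; larger differential means the compound sensitizes cells more to doxorubicin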
CYP2C19 act = human CYP2C19 activators, primary screen, biochemical, luminescence | activation factor at 5 µM | 96,000 tested, under 10 active | recombinant CYP2C19, luciferin-H EGE luminescence; stronger effect = higher value; 0 = fully inhibited enzyme, 1 = untreated enzyme | Cytochrome P450 2C19 (Homo sapiens), P33261;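 active = activation factor of at least 2 at 5 µM in the primary screen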;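 note: 0 = wells with 2.5 mM tranylcypromine and 1 = vehicle-only wells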
Target sequence (P33261 whole entry, looked up): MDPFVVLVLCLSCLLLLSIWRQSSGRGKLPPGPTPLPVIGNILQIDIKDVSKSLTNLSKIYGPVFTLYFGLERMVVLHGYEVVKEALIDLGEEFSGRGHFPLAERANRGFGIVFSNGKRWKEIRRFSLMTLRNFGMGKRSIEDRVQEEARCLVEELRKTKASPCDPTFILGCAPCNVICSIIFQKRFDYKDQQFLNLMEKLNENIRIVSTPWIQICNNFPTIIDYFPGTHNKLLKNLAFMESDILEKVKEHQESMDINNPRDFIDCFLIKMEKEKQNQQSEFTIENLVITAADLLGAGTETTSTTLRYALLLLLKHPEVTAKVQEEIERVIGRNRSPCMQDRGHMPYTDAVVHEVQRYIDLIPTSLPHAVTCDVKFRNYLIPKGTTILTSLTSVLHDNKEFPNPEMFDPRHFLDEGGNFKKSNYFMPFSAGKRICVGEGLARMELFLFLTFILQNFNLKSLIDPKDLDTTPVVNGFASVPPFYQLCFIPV
CYP2C9 activ = human CYP2C9 activators, primary screen, biochemical, luminescence; Cytochrome P450 2C9 (Homo sapiens), P11712; recombinant CYP2C9, luciferin-H conversion; stronger effect = higher value; factor 1 = untreated enzyme, 0 = blocked; activation factor at 5 µM; 96,000 tested, 1.4% active;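 active = activation factor of 2 or more for CYP2C9 at a 5 µM dose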;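 note: 0 = sulfaphenazole-blocked wells and 1 = vehicle-only wells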
CYP2C9 inh = blockers of cytochrome P450 2C9 activity – biochemical, luminescence, ADME assay, primary screen; 96,000 tested, 20% active; CYP2C9 Supersomes, luciferin-H conversion; inhibition, % at 5 µM; AID 777, 2007; P11712;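 active = blocking of liver enzyme CYP2C9 beyond about 50% at 5 µM, limit read from the data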
CYP2C19 inh = blockers of cytochrome P450 2C19 activity – biochemical, luminescence, ADME assay, primary screen; 96,000 tested, 21% active; CYP2C19 Supersomes, luciferin-H EGE luminescence, 30 min; AID 778, 2007; inhibition, % at 5 µM; P33261;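 active = CYP2C19 inhibition above a set limit at 5 µM in the primary screen, cut at about 50% in these data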;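 note: plate controls were negative control wells for no effect and 2.5 mM tranylcypromine positive control for full effect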
* hit, by the source's call; · = no result shown. Only some compounds are listed: those with a hit (about 21% of all), similar ones and a draw of the others.

SMILES | MRP-1 activ | MRP resist rev | CYP2C19 act | CYP2C9 activ | CYP2C9 inh | CYP2C19 inh
Cc1oc(-c2ccccc2F)nc1CSCC(=O)NCc1ccc2c(c1)OCO2 | -3.4 | 0.4 | 0.2 | 0.3 | 74.6* | 78.5*
Cn1c(SCC(=O)Nc2cc([N+](=O)[O-])ccc2F)nnc1C(F)(F)F | -0.1 | · | · | · | · | ·
CCOC(=O)c1[nH]c2ccc(OC)cc2c1NC(=O)CN1CCSCC1 | -1.3 | 21.9 | 0.2 | 0.4 | 59.0* | 76.4*
CN(C)c1ccc(N2CN=C3SCC(=O)N3C2)cc1 | 1.1 | -26.5 | 0.9 | 0.9 | 9.5 | 13.2
CCOC(=O)N1CCC(Nc2c(NCCCN(CC)c3cccc(C)c3)c(=O)c2=O)CC1 | -4.2 | 22.4 | 0.9 | 1 | 2.1 | 13.1
CC1CCC(NC(=O)CN2C(=O)COc3ccc(S(=O)(=O)N4CCCC4)cc32)CC1 (stereo unspecified) | -2.3 | · | · | · | · | ·
O=C(Nc1nc2ccccc2[nH]1)c1ccccc1F | -5.4 | · | 0 | 0.2 | 81.0* | 95.4*
Cc1onc(-c2ccccc2Cl)c1C(=O)Nc1nnc(-c2ccc(Br)cc2)s1 | 7.2* | -7.8 | 0.9 | 0.6 | 40.3 | 13.9
O=C(O)CN1CCOCCOCCN(CC(=O)O)CCOCCOCC1 | · | -2.4 | 0.9 | 1 | 3.8 | 5.8
COC(=O)c1sccc1NC(=O)CSc1ccccc1NS(=O)(=O)c1ccc(Br)cc1 | -1.6 | · | 0.8 | 0.2 | 79.8* | 18.7
CCOC(=O)Nc1ccc2c(c1)N(C(=O)OC)c1ccccc1CC2 | -1.8 | · | 0.3 | 0.1 | 85.3* | 69.7*
COC(=O)C1=C(C)N=C2SC(C)C(=O)N2C1c1ccc(C(=O)OC)cc1 (stereo unspecified) | -0.1 | 13.1 | 0.2 | 0.7 | 30.3 | 78.3*
CCOC(=O)N1CCN(C(=O)C2CCCN(S(=O)(=O)c3ccc(C)cc3)C2)CC1 (stereo unspecified) | -1.0 | 8.5 | 0.5 | 1.6 | -56.6 | 53.4*
CCn1c(SCC(=O)Nc2nc(C)cs2)nnc1-c1ccco1 | -0.6 | 8.5 | 0.6 | 1 | 3.3 | 38.0
Cc1cc(NC(=O)CSc2nc3ccc(Cl)cc3[nH]2)no1 | -1.1 | 8.2 | 0.6 | 0.4 | 62.1* | 40.0
Cc1ccc([N+](=O)[O-])cc1NC(=O)c1ccc(C(C)(C)C)cc1 | -1.3 | · | 0.8 | 1.5 | -45.6 | 16.9
O=C(Cc1c[nH]c2ccccc12)NCc1ccc2c(c1)OCO2 | -0.9 | 18.8 | 0.1 | 0.5 | 53.0* | 94.3*
Cc1cc(C(=O)CSc2nc3ccc(Cl)cc3[nH]2)c(C)n1CC1CCCO1 (stereo unspecified) | 0.0 | -6.3 | 0 | 0.1 | 91.7* | 96.0*
O=C(CSc1n[nH]c(-c2ccccc2)n1)NC(=O)NCc1ccco1 | -2.5 | · | 0.2 | 0.2 | 79.2* | 82.9*
COC(=O)c1ccccc1NC(=O)c1cc2ncc(Br)cn2n1 | -6.3 | 7.0 | 1.1 | 1.5 | -45.6 | -9.2
COc1cc(NC(=O)CSc2ncccc2C(=O)OC(C)C)cc(OC)c1 | -0.9 | -11.4 | 0.3 | 0.5 | 50.7* | 70.3*
Cc1ccc(OCc2ccc(C(=O)O)o2)c([N+](=O)[O-])c1 | -1.8 | · | · | · | · | ·
Cc1ccc2[nH]c(=O)c(CNS(=O)(=O)c3ccccc3)c(-c3ccccc3)c2c1 | -1.1 | · | · | · | · | ·
COc1ccccc1CNC(=O)c1ccccc1NS(C)(=O)=O | -0.1 | -3.9 | 0.7 | 0.3 | 74.9* | 33.0
COc1ccccc1N(CC(N)=O)S(=O)(=O)c1ccc(C)cc1 | -2.3 | 3.1 | 0.7 | 0.6 | 43.9 | 27.7
SMILES | MRP-1 activ | MRP resist rev | CYP2C19 act | CYP2C9 activ | CYP2C9 inh | CYP2C19 inh
N#CCCN(C(=O)COC(=O)c1ccc2c(c1)NC(=O)CS2)c1ccc2c(c1)OCCO2 | -1.1 | 4.9 | 0.9 | 0.8 | 18.6 | 5.4
Cc1ccc(SCCNS(=O)(=O)c2ccc(F)cc2)cc1 | -0.9 | 13.0 | 0 | 0.1 | 88.3* | 95.7*
CC(=O)COc1ccc2c(C)c(C)c(=O)oc2c1 | 0.3 | 1.5 | 0.9 | 0.9 | 14.0 | 10.4
COC(=O)c1ccc2c(=O)n(CCC3=CCCCC3)c(SCC(=O)N3CCCC3)nc2c1 | · | -7.9 | · | · | · | ·
O=C(Cn1ncc2c1-c1ccccc1OC2)Nc1cccc(Cl)c1 | -0.9 | -13.0 | 0.4 | 0.6 | 35.1 | 56.1*
CCC(C)(C)n1nnnc1C(c1cccs1)N1CCc2ccccc21 (stereo unspecified) | -1.5 | 7.4 | 0.5 | 0.5 | 53.3* | 48.2
O=C(CN1C(=O)c2ccccc2S1(=O)=O)NCc1ccc2c(c1)OCO2 | 0.3 | -12.9 | · | · | · | ·
COc1cccc(NC(=O)CSc2nc3ccccc3cc2Cc2ccccc2)c1 | 0.9 | · | 0.1 | 0.3 | 67.8* | 93.9*
O=c1c2ccccc2nnn1CSc1nnc2sc3ccccc3n12 | -1.6 | 0.3 | 0.8 | 1.7 | -74.4 | 20.4
CC(C(=O)Nc1ccc2c(c1)OCCO2)N1CCN(C(=O)c2ccco2)CC1 (stereo unspecified) | -1.2 | 5.1 | 1.1 | 0.9 | 10.3 | -8.5
COc1ccc(C(=O)NCC(=O)OC2CCCCC2=O)cc1 (stereo unspecified) | -1.4 | 1.4 | 0.2 | 1 | -0.1 | 80.6*
Cc1ccc(NC(=O)C(=O)NCc2ccc(/C=N/NC(=O)c3c(C)nc4ccccn34)o2)cc1 | 2.4 | · | · | · | · | ·
CC(=O)Cc1nsc(NC(=O)c2ccc(COc3ccccc3)o2)n1 | -0.3 | -4.8 | 0.8 | 0.4 | 56.9* | 18.8
CCOC(=O)c1c(N)n(CCOC(=O)c2cccs2)c2nc3ccccc3nc12 | -2.2 | 4.1 | 0.1 | 0.2 | 84.5* | 85.1*
COc1ccccc1NC(=O)CSc1nnc(C2CCCCC2)n1C | -1.8 | 11.4 | 0.3 | 0.9 | 8.5 | 65.4*
O=C(CCS(=O)(=O)c1cccs1)N1CCN(c2ccc(F)cc2)CC1 | -1.2 | -13.9 | 0.3 | 0.8 | 17.7 | 72.3*
CCOCC(=O)N1CCc2ccccc21 | -1.6 | · | 1 | 1.1 | -6.5 | 4.5
C=CCNC(=S)N/N=C/c1ccc(-c2cc(Cl)ccc2Cl)o1 | -4.6 | · | 0.9 | 1.7 | -69.1 | 8.6
Cc1cccc(-n2ccnc2SCC(=O)Nc2nccs2)c1 | -1.0 | 3.3 | 0.4 | 0.5 | 49.0 | 59.9*
CC(=O)Nc1ccc(S(=O)(=O)N2CCSC2c2ccccc2)cc1 (stereo unspecified) | 1.1 | 0.4 | 0.4 | 0.7 | 31.0 | 59.1*
Fc1ccccc1COc1ccc(-c2nnn(Cc3ccccc3F)n2)cc1 | 4.5 | 8.0 | 1.1 | 0.8 | 18.9 | -6.5
COC(=O)c1cc(-c2ccc3c(c2)OCO3)nc2ccccc12 | -3.2 | 7.3 | 0.9 | 0.6 | 38.7 | 6.7
